Screens from PubChem BioAssay.
Pf growth 48h: Primary qHTS for delayed death inhibitors of the malarial parasite plastid, 48 hour incubation; P. falciparum luciferase growth in erythrocytes, 48 h; Potency, µM (series often up to 28.7 µM), for the others: top-dose activity change, negative = inhibition, most hits filed as inhibitors; actives 5.9% (n = 310,000); AID 504832, 2011; also: potency is read from the fitted curve at half-maximal effect; % is scaled to controls: 0 for no effect and ±100 for the full control effect
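Luciferase-expressing P. falciparum in infected erythrocytes (2% hematocrit, 0.1% parasitemia final) in RPMI 1640/0.5% Albumax were exposed to compound for 48 hours at 37 C, 5% CO2; growth read as luminescence.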
LmPK inhibitor: qHTS Assay for Inhibitors of Leishmania Mexicana Pyruvate Kinase (LmPK). Potency, µM (series often up to 57.5 µM), for the others: at the highest dose activity change, negative = inhibition, hits mostly inhibitors. Q27686. AID 1721, 2009. purified LmPK, Kinase-Glo ATP luminescence, 1 h. actives 0.37% (n = 290,000); also: potency is read from the fitted curve at half-maximal effect; % is scaled to controls: 0 for no effect and ±100 for the full control effect
Target sequence (Q27686 whole entry, looked up): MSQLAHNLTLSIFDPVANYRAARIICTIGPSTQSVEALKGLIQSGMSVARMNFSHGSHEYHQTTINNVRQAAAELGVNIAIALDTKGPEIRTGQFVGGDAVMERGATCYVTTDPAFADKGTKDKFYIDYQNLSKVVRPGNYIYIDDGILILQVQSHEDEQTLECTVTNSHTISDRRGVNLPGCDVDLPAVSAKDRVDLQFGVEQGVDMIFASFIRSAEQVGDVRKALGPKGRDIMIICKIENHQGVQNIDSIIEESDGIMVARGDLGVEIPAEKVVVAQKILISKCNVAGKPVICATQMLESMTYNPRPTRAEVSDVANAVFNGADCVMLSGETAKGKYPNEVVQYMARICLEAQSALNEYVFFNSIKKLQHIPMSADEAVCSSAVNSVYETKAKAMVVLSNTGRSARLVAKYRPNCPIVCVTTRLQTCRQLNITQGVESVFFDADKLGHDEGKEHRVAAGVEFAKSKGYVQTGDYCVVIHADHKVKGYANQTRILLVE
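0.1 nM LmPK, 0.5 mM PEP, 0.1 mM ADP; 50 mM imidazole pH 7.2, 7 mM MgCl2, 50 mM KCl; 1 h RT. Kinase-Glo luminescence readout, normalized to no-enzyme (full inhibition) and uninhibited wells.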
Pf growth 96h: Primary qHTS for delayed death inhibitors of the malarial parasite plastid, 96 hour incubation | P. falciparum luciferase reporter growth, 96 h | actives 6.9% (n = 320,000) | Potency, µM (top dose mostly 28.7 µM), for the others: at the highest dose activity change, negative = inhibition, actives largely listed as inhibitors; also: potency is read from the fitted curve at half-maximal effect; % is scaled to controls: 0 for no effect and ±100 for the full control effect
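Delayed-death screen, second-generation endpoint: infected erythrocytes, 2% hematocrit, 0.05% parasitemia final; 96 hours at 37 C, 5% CO2; luciferase detection reagent; luminescence decrease equals reduced growth.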
CHX counter: Cycloheximide Counterscreen for Small Molecule Inhibitors of Shiga Toxin | cell reporter, cycloheximide protein synthesis inhibition counterscreen | max response, % | actives 12% (n = 300,000); in the data active = max response mostly above about 13%, no sharp cut-off; inactive = mostly below about 14%; also: read at 38.3 µM for the half of the compounds with a filed dose; 0% is about no effect
Shiga toxin inh: A qHTS for Small Molecule Inhibitors of Shiga Toxin; AID 2315, 2010; Vero cells, Shiga toxin protein synthesis inhibition reporter; inhibition, % at 38.7 µM; actives 9.2% (n = 290,000); in the data active = inhibition mostly above about 28%, no sharp cut-off; inactive = mostly below about 43%; also: 0% is about no effect
Numbers without * were called inactive; ? = inconclusive; . = no result given; + = active, no number. Compounds with a hit are over-represented: about 22% of the library has one in this group of screens. Unless noted, calls follow the shape of the dose curve; as a rule, active = well fitted inhibition curve with a large enough effect; inconclusive = small, poorly fitted or top-dose-only effect, or another doubt; inactive = no such curve, though single readings can be large or run the other way.

SMILES	Pf growth 48h	LmPK inhibitor	Pf growth 96h	CHX counter	Shiga toxin inh
O=C(O)c1cccc(-c2ccc(/C=N/NC(=O)c3cccnc3)o2)c1	32%	6%	16%	83*	171*
CCN(CC)C(=O)Cn1cc(C(=O)C(=O)N2CCN(c3ccc([N+](=O)[O-])cc3)CC2)c2ccccc21	-17%	2%	?	-3	17
O=C(CCC(=O)Nc1nnc(C2CCCCC2)s1)NCC1CCCO1 (configuration not stated)	.	-3%	-28%	-5	-6
NC(=O)C1CCN(C(=O)C2CC(=O)N(Cc3ccccc3)C2)CC1 (configuration not stated)	15%	.	15%	.	.
O=C(Nc1ccc(Cl)cc1C(F)(F)F)c1ccccc1	23%	-3%	?	16*	15
CCOC(=O)c1ccc(NC(=O)c2ccc[n+]([O-])c2)cc1	21%	-5%	12%	-6	-9
C/C=C/COC(=O)c1[nH]c2c(c1C)C(=O)CC(c1ccco1)C2 (configuration not stated)	1.5µM*	-3%	-34%	-5	-11
C1CCC(Nc2nnnn2C2CCCCC2)CC1	21%	1%	6%	-4	20
CC1=NN(c2ccccc2)C(=O)C1N=Nc1ccc(N)cc1 (configuration not stated)	-15%	-15%	?	55*	80*
Oc1ccccc1C1N=C(c2ccccc2)NC(c2ccccc2)=N1	.	5%	1.7µM*	1	-15
COc1ccc(/C=C/C2=NC(=C\N(C)C)/C(=O)O2)cc1	45%	2%	-2%	43*	107*
O=C(Nc1ccccc1Cl)Nc1ccccc1Cl	22%	2%	68%	21*	32
Cc1ccc2oc(C(=O)N3CCC(N4CCSCC4)CC3)c(C)c2c1	-3%	2%	?	3	1
O=C(NCCCN1CCN(CCCNC(=O)c2cccc(Cl)c2)CC1)c1cccc(Cl)c1	?	-3%	12µM*	-6	-7
COc1ccc(Cc2nnc(SCC(=O)c3ccc4c(c3)NC(=O)CO4)o2)cc1	?	.	-6%	.	.
O=C(c1ccco1)c1cn(Cc2ccc(Cl)cc2)c2ccccc12	.	11%	35%	23*	38
Cc1c(/C=N/O)sc2ccccc12	?	-1%	38%	-1	9
CN(C(=O)c1ccc(NC(=O)Cc2cccc(NC(=O)C3CCCN(C(=O)CCc4ccccc4)C3)c2)cc1)C1CCCC1 (configuration not stated)	0.12µM*	.	?	.	.
Cc1ccc(C(=O)N(c2ccccc2)C2CC(C)N(C(=O)c3ccco3)c3ccccc32)cc1 (configuration not stated)	10µM*	-5%	.	18*	31
O=C(c1cc(-c2ccc(Cl)cc2)n(-c2ccc(Cl)cc2Cl)n1)N1CCOCC1	-26%	-3%	16%	-1	9
S=c1[nH]nc(-c2ccc3ccccc3n2)n1-c1cc(Cl)cc(Cl)c1	12%	-1%	4.1µM*	-1	-7
COc1ccccc1NC(=O)c1cc(Sc2nncn2C)nc2ccccc12	-26%	6%	.	-1	-11
COc1cccc(C(=O)N2CCN(Cc3ccccc3C(F)(F)F)CC2)c1	-1%	-2%	1.5µM*	2	-4
O=C(Cn1c(=O)c2cccn2c2cccnc21)N1CCN(c2ccc(Cl)cc2)CC1	-1%	-3%	8%	-2	-4
COc1ccccc1NC(=O)COc1ccc(Br)cc1CNC1CCCC1	12µM*	3%	7%	-2	-9
SMILES	Pf growth 48h	LmPK inhibitor	Pf growth 96h	CHX counter	Shiga toxin inh
Cc1ccc(S(=O)(=O)Cc2cc(F)c([N+](=O)[O-])cc2[N+](=O)[O-])cc1	?	3%	?	22*	46*
Cc1noc(/C=C/c2ccco2)c1S(=O)(=O)N1CCC(C(=O)N2CCc3ccccc3C2)CC1	9.3µM*	4%	?	19*	47*
COc1ccc(C2=NN(C(=O)CCC(=O)O)C(c3ccccc3F)C2)cc1 (configuration not stated)	-21%	-2%	2.3µM*	1	-9
Cc1ccccc1OCc1nnc2c3cnn(C)c3ncn12	137%	-5%	32%	39*	74
C=CCCCCCCCCC(=O)OC	-11%	.	-1%	.	.
CN(Cc1cnn(-c2ccc(F)cc2)c1)Cc1nc(Cc2ccccc2)no1	-2%	-2%	12%	8	15
Cc1ccc2[nH]c(C(=O)NN=C3CCCCC3)c(-c3ccccc3)c2c1	?	5%	9.3µM*	-1	11
CCCCn1c(O)c(C(C)=Nc2ccc(OCC)cc2)c(=O)[nH]c1=O	?	1%	?	-2	15
CCC(CC)C(=O)Nc1cccc(C(=O)NCCc2ccc(S(N)(=O)=O)cc2)c1	.	7%	-13%	-3	-16
N/C(=N\OC(=O)c1ccc(Cl)cc1Cl)c1ccc(Cl)cc1	347%	-13%	-94%	50*	114*
O=C1/C(=C/c2cccnc2)N=C2CCCCCN12	6%	0%	10%	-1	11
Cc1ccc(S(=O)(=O)N2CCCC2CNC(=O)C(=O)NC2CC2)cc1 (configuration not stated)	-2%	.	?	.	.
CCn1cc(C(=O)O)c(=O)c2cc(F)c(N3CCN(C(=S)NC(=O)c4ccc(F)cc4)CC3)cc21	?	?	?	7	24
CCOC(=O)C1CCN(C(=O)c2cccc(Cl)c2)CC1	-8%	-2%	7.4µM*	-2	-7
CCN(CC)c1ccc(NC(=O)OC)cc1	6%	0%	.	8	31
CCOC(=O)N1CCN(C(=O)c2cc(COc3cccc(C(C)=O)c3)on2)CC1	-9%	-10%	-10%	41*	45
Cc1cc(=O)c(C(=O)O)nn1-c1cccc(C(F)(F)F)c1	23%	-3%	25%	-3	-8
COc1ccc(NC(=O)COC(=O)c2c(-c3ccccc3)noc2C)cc1	?	1%	10µM*	-3	-9
OCCCc1ccccc1	.	.	.	-6	2
CCOc1cc(CNc2ccc(O)cc2)cc(Br)c1OCc1ccccc1F	?	-3%	31%	2	-2
O=C(Nc1ccnn1C1CCN(Cc2cccc(OCCO)c2)CC1)C1CC1	-1%	-12%	?	-1	-25
CCCC(=O)Nc1nc(C)c(-c2csc(Nc3cc(OC)ccc3OC)n2)s1	?	0%	?	0	-7
COc1ccccc1CNC(=O)/C=C/c1ccc(S(=O)(=O)NCc2ccco2)cc1	?	-4%	?	20*	+
Cc1cccc(C)c1NC(=O)CNC(=O)c1c(C)nn(-c2ccccc2)c1Cl	0%	.	2%	.	.
COc1cccc(-c2nc3sc4c(c3c(=O)[nH]2)CCCCC4)c1	349%	-6%	448%	21*	75*
COc1cccc(C(=O)OCC(=O)c2ccc(Br)s2)c1OC	5%	.	?	.	.
